Source: PubChem BioAssay (Tox21)
Where “and” joins values, the source holds several entries; their conditions need not be identical. Equal values may be shown once. Records with an inconclusive call do not appear. Entries that show only a call come without a potency. The source holds several records for some structures; these can differ, active in one and inactive in another. Calls of active or inactive are those of the source. Unless noted, the call rests on the fitted dose curve; in most records, active means well fitted curve in the direction sought with a large enough effect in the repeat runs; inconclusive means weak or mixed curves; inactive means no such curve, though single readings can be large; an effect the other way counts as inactive or inconclusive.

Legend:
[1] = qHTS assay to identify small molecule antagonists of the sonic hedgehog signaling (Shh) pathway (AID 1259369; calls by dose curve; further: nearly all actives have a fitted effect of over 45% in size; further: potency means the concentration at half of the fitted maximal effect)
How it was run: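 Inhibition of Shh signalling is measured as reduced Gli1-response-element firefly luciferase output in an NIH/3T3-derived stable reporter clone stimulated with conditioned medium for 24hr.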

[2] = target: Estrogen receptor beta (Homo sapiens) (UniProt Q92731); assay: qHTS assay to identify small molecule agonists of the estrogen receptor beta (ER-beta) signaling pathway (AID 1259377; active means well fitted activation curve with a large enough effect in the signal ratio in the repeat runs, not every such curve was filed as active; the % refers to the signal ratio)
Estrogen receptor beta (Homo sapiens), sequence (Q92731 whole entry, looked up): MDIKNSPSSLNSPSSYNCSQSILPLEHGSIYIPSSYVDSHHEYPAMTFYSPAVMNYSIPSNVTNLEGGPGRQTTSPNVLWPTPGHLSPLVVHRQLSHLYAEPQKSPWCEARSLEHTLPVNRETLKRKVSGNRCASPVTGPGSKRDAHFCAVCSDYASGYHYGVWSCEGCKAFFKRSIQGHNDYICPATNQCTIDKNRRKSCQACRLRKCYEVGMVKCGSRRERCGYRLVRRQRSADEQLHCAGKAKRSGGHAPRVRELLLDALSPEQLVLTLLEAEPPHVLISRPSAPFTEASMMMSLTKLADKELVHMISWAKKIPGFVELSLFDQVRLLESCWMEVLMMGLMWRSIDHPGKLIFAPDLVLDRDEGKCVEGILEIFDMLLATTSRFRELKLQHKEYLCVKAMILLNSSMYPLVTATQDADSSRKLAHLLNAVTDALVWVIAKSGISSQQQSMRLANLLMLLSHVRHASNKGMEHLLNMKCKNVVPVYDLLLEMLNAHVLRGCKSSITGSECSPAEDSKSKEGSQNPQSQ
How it was run: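 A UAS-controlled beta-lactamase reporter in ER-beta-UAS-bla HEK293T cells reports receptor activation. Compounds act for 16 hr at 37C in 2% charcoal-stripped serum, and a FRET substrate is read by fluorescence after 2 hours.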

[3] = target: Estrogen receptor beta (Homo sapiens) (UniProt Q92731); assay: qHTS assay to identify small molecule antagonists of the estrogen receptor beta (ER-beta) signaling pathway (AID 1259378; active means well fitted inhibition curve with a large enough effect in the signal ratio in the repeat runs, not every such curve was filed as active; the % refers to the signal ratio; further: potency means the concentration at half of the fitted maximal effect)
How it was run: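 Antagonist mode: compounds added to beta-lactamase reporter HEK293T ER-beta-UAS cells stimulated with E2 (1nM final), 16 hr at 37C. LiveBLAzer B/G FRET substrate, 2 hours room temperature, fluorescence read-out.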

[4] = qHTS assay to identify small molecule agonists of the androgen receptor (AR) signaling pathway in the presence of an antagonist - cell viability counter screen (AID 1259379); further: nearly all actives have a fitted effect of over 25% in size; further: potency means the concentration at half of the fitted maximal effect
How it was run: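 Fluorescence from CellTiter-Fluor, added after 15 hr and read 1 hr later, gave cell viability. Cells were MDA-kb2 exposed to compounds (15 concentrations) in the presence of 3.0uM nilutamide at 37C, 0% CO2.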

[5] = qHTS assay to identify small molecule agonists of the estrogen receptor beta (ER-beta) signaling pathway - cell viability counter screen (AID 1259380); further: nearly all actives have a fitted effect of over 30% in size; further: potency means the concentration at half of the fitted maximal effect
How it was run: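 Same-well viability counter screen. Cells: ER-beta-UAS-bla HEK293T, plated 6 hr before compound, in 2% charcoal-stripped FBS. Compound exposure 16 hr, 37C; viability by CellTiter-Glo luminescence after 30 min at room temperature.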

[6] = qHTS assay to identify small molecule antagonists of the estrogen receptor beta (ER-beta) signaling pathway - cell viability counter screen (AID 1259382); further: nearly all actives have a fitted effect of over 55% in size; further: potency means the concentration at half of the fitted maximal effect
How it was run: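 Following a 6 hr plating period, HEK293T cells carrying a UAS-driven beta-lactamase reporter under ER-beta control received compounds and 1nM E2 (final). After 16 hr at 37C and 2 hr substrate loading, CellTiter-Glo luminescence indicated viability.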

[7] = target: Thyrotropin receptor (Homo sapiens) (UniProt P16473); assay: qHTS assay to identify small molecule antagonists of the thyroid stimulating hormone receptor (TSHR) signaling pathway (AID 1259385; calls by dose curve; further: nearly all actives have a fitted effect of over 20% in size)
Thyrotropin receptor (Homo sapiens), sequence (P16473 whole entry, looked up): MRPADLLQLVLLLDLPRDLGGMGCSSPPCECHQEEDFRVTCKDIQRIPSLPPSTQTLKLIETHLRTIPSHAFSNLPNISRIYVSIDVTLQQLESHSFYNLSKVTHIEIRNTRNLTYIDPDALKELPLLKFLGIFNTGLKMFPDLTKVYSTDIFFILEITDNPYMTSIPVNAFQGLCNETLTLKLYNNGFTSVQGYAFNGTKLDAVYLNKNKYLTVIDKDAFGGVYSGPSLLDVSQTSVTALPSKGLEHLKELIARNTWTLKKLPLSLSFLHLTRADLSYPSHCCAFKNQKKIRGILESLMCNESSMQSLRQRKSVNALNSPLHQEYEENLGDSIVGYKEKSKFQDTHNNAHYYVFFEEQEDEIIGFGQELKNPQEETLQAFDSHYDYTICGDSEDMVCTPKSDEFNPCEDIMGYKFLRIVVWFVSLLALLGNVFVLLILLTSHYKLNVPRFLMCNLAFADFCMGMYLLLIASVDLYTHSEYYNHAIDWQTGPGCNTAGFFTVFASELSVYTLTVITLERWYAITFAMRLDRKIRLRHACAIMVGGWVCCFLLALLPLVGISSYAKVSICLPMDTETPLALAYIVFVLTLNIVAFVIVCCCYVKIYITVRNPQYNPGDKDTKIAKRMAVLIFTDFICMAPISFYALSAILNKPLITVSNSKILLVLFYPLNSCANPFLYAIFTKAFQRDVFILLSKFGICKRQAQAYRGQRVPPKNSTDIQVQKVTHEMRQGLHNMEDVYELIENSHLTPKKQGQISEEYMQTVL
How it was run: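 Antagonist mode: compound-treated TSHR-expressing HEK293 cells were stimulated with 1.5 ng/mL TSH (final) in presence of Ro20-1724 for 30 min at RT. HTRF cAMP detection after 1 h; each compound tested at 15 concentrations, triplicate.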

[8] = qHTS assay to identify small molecule agonists of the estrogen receptor alpha (ER-alpha) signaling pathway in the presence of an antagonist - cell viability counter screen (AID 1259386);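 further: cells exposed to compounds for 22 h at 37 °C before the viability read; nearly all actives have a fitted effect of over 30% in size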; further: potency means the concentration at half of the fitted maximal effect
How it was run: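 Cells are starved of estrogens for 5 days in charcoal-stripped serum, seeded for 24hr and co-treated with ICI-182,780 (10.0nM final) and test compounds. After 22hr at 37C, viability is read as CellTiter-Fluor fluorescence.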

[9] = target: Progesterone receptor (Homo sapiens) (UniProt P06401); assay: qHTS assay to identify small molecule agonists of the progesterone receptor (PR) signaling pathway (AID 1346784; calls by dose curve; further: nearly all actives have a fitted effect of over 30% in size)
Progesterone receptor (Homo sapiens), sequence (P06401 whole entry, looked up): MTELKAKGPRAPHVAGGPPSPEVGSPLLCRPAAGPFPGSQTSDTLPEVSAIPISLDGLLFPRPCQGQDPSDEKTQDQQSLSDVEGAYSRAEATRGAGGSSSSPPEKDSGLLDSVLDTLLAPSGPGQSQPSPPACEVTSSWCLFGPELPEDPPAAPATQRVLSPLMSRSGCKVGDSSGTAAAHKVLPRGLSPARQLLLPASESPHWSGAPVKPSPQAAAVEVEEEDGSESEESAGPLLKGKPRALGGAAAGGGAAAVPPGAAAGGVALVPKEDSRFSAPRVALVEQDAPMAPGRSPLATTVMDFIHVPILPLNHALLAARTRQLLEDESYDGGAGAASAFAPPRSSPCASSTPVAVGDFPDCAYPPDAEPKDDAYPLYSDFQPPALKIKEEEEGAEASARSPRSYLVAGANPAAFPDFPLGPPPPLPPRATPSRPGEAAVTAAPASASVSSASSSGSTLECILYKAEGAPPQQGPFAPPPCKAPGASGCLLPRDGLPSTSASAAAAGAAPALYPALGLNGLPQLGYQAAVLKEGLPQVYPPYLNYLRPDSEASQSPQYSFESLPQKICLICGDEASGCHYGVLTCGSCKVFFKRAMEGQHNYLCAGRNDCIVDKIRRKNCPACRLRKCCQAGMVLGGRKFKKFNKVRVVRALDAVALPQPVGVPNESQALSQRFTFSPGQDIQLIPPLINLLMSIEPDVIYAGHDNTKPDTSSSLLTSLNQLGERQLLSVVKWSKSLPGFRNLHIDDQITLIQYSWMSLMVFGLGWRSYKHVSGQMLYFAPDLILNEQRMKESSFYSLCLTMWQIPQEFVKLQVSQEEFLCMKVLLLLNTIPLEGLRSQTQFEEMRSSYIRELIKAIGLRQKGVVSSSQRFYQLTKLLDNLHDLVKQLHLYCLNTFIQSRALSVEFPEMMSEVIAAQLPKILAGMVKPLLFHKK
How it was run: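 Agonist mode, quantitative HTS format in a HEK 293T line expressing a UAS-controlled beta-lactamase reporter; 16 hr compound exposure at 37C in 2% charcoal-stripped FBS, then LiveBLAzer B/G FRET fluorescence.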

[10] = target: Progesterone receptor (Homo sapiens) (UniProt P06401); assay: qHTS assay to identify small molecule antagonists of the progesterone receptor (PR) signaling pathway (AID 1346795; active means well fitted inhibition curve with a large enough effect in the signal ratio in the repeat runs, not every such curve was filed as active; the % refers to the signal ratio)
How it was run: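 HEK293T PR-UAS-bla reporter cells in charcoal-stripped serum (2%) received compound after a 6 hr settling period, followed by R5020 agonist at 1 nM final; 16 hr incubation preceded the FRET substrate step and fluorescence measurement.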

[11] = qHTS assay to identify small molecule agonists of the progesterone receptor (PR) signaling pathway - cell viability counter screen (AID 1346799; calls by dose curve; further: nearly all actives have a fitted effect of over 45% in size)
How it was run: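 Counter screen for cytotoxicity: compound-treated PR-UAS-bla HEK293T cells (16 hr, 37C, 5% CO2) were assayed with CellTiter-Glo, luminescence measured after 30 min at room temperature.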

[12] = qHTS assay to identify small molecule antagonists of the TGF-beta/Smad signaling pathway - cell viability counter screen (AID 1346824); further: nearly all actives have a fitted effect of over 50% in size; further: potency means the concentration at half of the fitted maximal effect
How it was run: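 Cytotoxicity counter-screen run in the same wells as the beta-lactamase Smad reporter read: CellTiter-Glo luminescence after 30 min at room temperature. HEK 293T SBE-bla cells had 5 hr compound exposure at 37 C with TGF-beta1 (0.25 ng/mL stock).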

[13] = qHTS assay to identify small molecule agonists of the TGF-beta/Smad signaling pathway - cell viability counter screen (AID 1346829); further: nearly all actives have a fitted effect of over 45% in size; further: potency means the concentration at half of the fitted maximal effect
How it was run: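 In parallel with the Smad reporter read, viability of HEK 293T cells stably carrying SBE-bla is quantified by ATP luminescence following 5 hr compound treatment.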

[14] = qHTS assay to identify small molecule agonists of the TGF-beta/Smad signaling pathway (AID 1346859; active means well fitted activation curve with a large enough effect in the signal ratio in the repeat runs, not every such curve was filed as active; the % refers to the signal ratio; further: series mostly up to about 77 µM)
How it was run: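 Smad-responsive beta-lactamase reporter cells (HEK 293T) received compounds from DMSO stocks after overnight attachment, were incubated 5 hr, then treated 2 hr with FRET substrate before dual-emission fluorescence measurement (405 nm excitation).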

[15] = qHTS assay to identify small molecule agonists or antagonists of the thyroid stimulating hormone receptor (TSHR) signaling pathway - wild type cell line counter screen (AID 1259384; calls by dose curve)
How it was run: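 Counter screen in untransfected Hek293: compounds (15-point titration, triplicate) plus phosphodiesterase inhibitor Ro20-1724 added after 18 h plating; 30 min RT. Intracellular cAMP via competitive d2/cryptate immunoassay, 1 h incubation.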

[16] = qHTS assay to identify small molecule antagonists of the progesterone receptor (PR) signaling pathway - cell viability counter screen (AID 1346798); further: nearly all actives have a fitted effect of over 50% in size; further: potency means the concentration at half of the fitted maximal effect
How it was run: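 Same-well multiplex: after 16 hr at 37C with compound and R5020 stimulation, HEK293T cells carrying a UAS-bla reporter received LiveBLAzer substrate (2 hr RT), then CellTiter-Glo (30 min RT) for luminescent viability.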

[17] = target: Thyrotropin-releasing hormone receptor (Homo sapiens) (UniProt P34981); assay: qHTS assay to identify small molecule antagonists of the thyrotropin-releasing hormone receptor (TRHR) signaling pathway (AID 1346877; active means well fitted inhibition curve with a large enough effect in the repeat runs, not every such curve was filed as active; further: series mostly up to about 51 µM)
Thyrotropin-releasing hormone receptor (Homo sapiens), sequence (P34981 whole entry, looked up): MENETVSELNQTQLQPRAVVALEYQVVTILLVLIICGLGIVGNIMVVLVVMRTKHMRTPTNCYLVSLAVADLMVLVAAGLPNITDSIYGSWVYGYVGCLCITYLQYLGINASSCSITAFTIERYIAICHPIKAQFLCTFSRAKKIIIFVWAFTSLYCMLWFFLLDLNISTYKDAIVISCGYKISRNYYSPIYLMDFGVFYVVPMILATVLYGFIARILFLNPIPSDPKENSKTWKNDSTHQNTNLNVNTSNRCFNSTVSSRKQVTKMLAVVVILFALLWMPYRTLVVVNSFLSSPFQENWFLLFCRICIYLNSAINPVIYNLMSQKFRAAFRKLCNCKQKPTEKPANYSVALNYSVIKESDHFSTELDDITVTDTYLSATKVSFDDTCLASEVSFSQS
How it was run: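 Cells (TRHR-HEK293) are plated and kept 18 h at 37 °C/5% CO2. A calcium-sensitive dye is added for 2 h, compound follows for 5 min at room temperature, and TRH is then given at 1 nM final.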

[18] = target: Thyrotropin-releasing hormone receptor (Homo sapiens) (UniProt P34981); assay: qHTS assay to identify small molecule agonists of the thyrotropin-releasing hormone receptor (TRHR) signaling pathway (AID 1346891; calls by dose curve;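 further: HEK293 cells expressing TRHR with calcium dye readout; series mostly up to about 58 µM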)
How it was run: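 Agonist-mode calcium mobilisation screen: TRHR-transfected HEK293 cells cultured overnight (18 h), dye-loaded for 2 h at 37 °C, exposed to compounds, and monitored by fluorescence for 3 min.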

[19] = target: Estrogen receptor (Homo sapiens) (UniProt P03372); assay: qHTS assay to identify small molecule agonists of the estrogen receptor alpha (ER-alpha) signaling pathway in the presence of an antagonist (AID 1259383; calls by dose curve; further: top concentration of the series differs between compounds; nearly all actives have a fitted effect of over 15% in size)
Estrogen receptor (Homo sapiens), sequence (P03372 whole entry, looked up): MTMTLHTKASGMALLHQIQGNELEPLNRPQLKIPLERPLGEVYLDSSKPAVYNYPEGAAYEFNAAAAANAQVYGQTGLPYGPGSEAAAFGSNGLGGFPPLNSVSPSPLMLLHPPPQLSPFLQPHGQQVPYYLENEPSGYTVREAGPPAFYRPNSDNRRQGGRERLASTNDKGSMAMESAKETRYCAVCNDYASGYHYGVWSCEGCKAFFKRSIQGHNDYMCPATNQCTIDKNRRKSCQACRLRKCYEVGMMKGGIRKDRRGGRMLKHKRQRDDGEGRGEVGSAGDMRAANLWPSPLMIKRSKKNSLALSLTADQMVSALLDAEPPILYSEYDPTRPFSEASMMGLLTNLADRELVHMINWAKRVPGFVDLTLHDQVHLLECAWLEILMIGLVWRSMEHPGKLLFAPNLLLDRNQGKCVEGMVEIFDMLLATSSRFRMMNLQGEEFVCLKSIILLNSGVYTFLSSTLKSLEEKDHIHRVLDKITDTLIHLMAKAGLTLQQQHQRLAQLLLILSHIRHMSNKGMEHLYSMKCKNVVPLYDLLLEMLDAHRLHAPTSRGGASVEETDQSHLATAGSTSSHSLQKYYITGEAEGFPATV
How it was run: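 Cells are hormone-deprived for 5 days (charcoal-stripped FBS, no phenol red), plated for 24hr, spiked with 10.0nM ICI-182,780, then dosed at 15 concentrations. After 22hr at 37C, ONE-Glo luminescence reports ERE-luciferase activity.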

Brc1ccc(Br)cc1
Potency [1]: inactive and 54.5 µM (active)
Potency [2]: inactive
Potency [3]: inactive
Potency [4]: inactive
Potency [5]: inactive
Potency [6]: inactive
Potency [7]: inactive
Potency [8]: inactive
Potency [9]: inactive
Potency [10]: inactive
Potency [11]: inactive
Potency [12]: inactive
Potency [13]: inactive
Potency [14]: inactive

Clc1cccc(Cl)c1
Potency [1]: inactive
Potency [2]: inactive
Potency [3]: inactive
Potency [4]: inactive
Potency [6]: inactive
Potency [15]: inactive
Potency [7]: inactive
Potency [8]: inactive
Potency [9]: inactive
Potency [16]: inactive
Potency [11]: inactive
Potency [12]: inactive
Potency [13]: inactive
Potency [14]: inactive
Potency [17]: inactive
outcome [18]: inactive

COc1ccc(CO)cc1
Potency [1]: inactive
Potency [2]: inactive
Potency [3]: inactive
Potency [4]: inactive
Potency [5]: inactive
Potency [6]: inactive
Potency [15]: inactive
Potency [7]: inactive
Potency [8]: inactive
Potency [9]: inactive
Potency [10]: inactive
Potency [11]: inactive
Potency [12]: inactive
Potency [13]: inactive
Potency [14]: inactive
Potency [17]: inactive
outcome [18]: inactive

CS(=O)(=O)NC(=O)c1cc(Oc2ccc(C(F)(F)F)cc2Cl)ccc1[N+](=O)[O-]
Potency [1]: inactive
Potency [2]: inactive
Potency [4]: inactive
Potency [5]: inactive
Potency [6]: inactive
Potency [15]: inactive
Potency [7]: inactive
Potency [8]: inactive
Potency [9]: inactive
Potency [10]: inactive
Potency [16]: inactive
Potency [11]: inactive
Potency [13]: inactive
Potency [14]: inactive

CN(C)c1ccccc1
Potency [1]: inactive
Potency [2]: inactive
Potency [3]: inactive
Potency [4]: inactive
Potency [5]: inactive
Potency [6]: inactive
Potency [7]: inactive
Potency [8]: inactive
Potency [9]: inactive
Potency [10]: inactive
Potency [16]: inactive
Potency [11]: inactive
Potency [13]: inactive
Potency [14]: inactive
Potency [17]: inactive

Nc1ccc2ccccc2c1
Potency [1]: inactive
Potency [3]: inactive
Potency [4]: inactive
Potency [5]: inactive
Potency [6]: inactive
Potency [19]: inactive
Potency [8]: inactive
Potency [9]: inactive
Potency [11]: inactive
Potency [12]: inactive
Potency [13]: inactive
Potency [14]: inactive
Potency [17]: inactive

CCC/C=N/O
Potency [1]: inactive
Potency [2]: inactive
Potency [3]: inactive
Potency [4]: inactive
Potency [5]: inactive
Potency [6]: inactive
Potency [19]: inactive
Potency [8]: inactive
Potency [9]: inactive
Potency [11]: inactive
Potency [13]: inactive
Potency [14]: inactive
Potency [17]: inactive

CC(C)(O)C(=O)Nc1ccc([N+](=O)[O-])c(C(F)(F)F)c1
Potency [1]: 24.8 µM (active) and 22.4 µM (active)
Potency [2]: inactive
Potency [3]: inactive
Potency [5]: inactive
Potency [6]: inactive
Potency [19]: inactive
Potency [15]: inactive
Potency [7]: inactive
Potency [8]: inactive
Potency [9]: inactive
Potency [12]: inactive
Potency [13]: inactive
Potency [14]: inactive

CCCCCCCC[N+](C)(CCCCCCCC)CCCCCCCC
Potency [1]: 193 nM (active) and 48.6 nM (active) and 306 nM (active)
Potency [3]: 17.2 µM (active)
Potency [4]: 12.2 µM (active) and 2.73 µM (active) and 24.3 µM (active)
Potency [5]: 12.2 µM (active) and 27.3 µM (active) and 30.6 µM (active)
Potency [6]: 12.2 µM (active) and 43.3 µM (active) and 24.3 µM (active)
Potency [19]: inactive
Potency [15]: inactive
Potency [7]: inactive
Potency [8]: 21.6 µM (active) and 6.87 µM (active) and 30.6 µM (active)
Potency [9]: inactive
Potency [16]: 30.6 µM (active)
Potency [12]: 15.5 µM (active) and 49 µM (active)
Potency [13]: 49 µM (active)
